Screening results as filed in PubChem.
Shown is part of a subset that was picked to be rich in hits.
Pf apPOL block = Pf-apPOL inhibitors, biochemical, fluorescence; hit rate 0.25% among 210,000; Recombinant Pf-apPOL, molecular beacon fluorescence, 1.5 h; AID 1794808, 2022; inhibition, % at 10 µM
mHTT-CaM PPI inh = mutant huntingtin-calmodulin interaction inhibitors – biochemical, AlphaScreen, primary screen. inhibition, % at 15 µM. AID 1671202, 2021. AlphaScreen His-mHTT/GST-CaM binding, luminescence. P42858. hit rate 3.6% among 190,000
Of the large screens only hits and unclear results are named; the others gave an inactive call. Cut-off read from the data, not from the text of the source: active = inhibition above about 50%; inactive = the rest.

CC1=NOC(=O)/C1=C/c1ccccc1OCc1ccc(Br)cc1	mHTT-CaM PPI inh 54
CNCC(O)CN1CCN(c2ccc([N+](=O)[O-])cc2)CC1 (configuration not stated)	none
Cc1nc(NC(=O)c2cnccn2)ccc1Br	none (no result: mHTT-CaM PPI inh)
Cc1cc(N2CCCC2)n2nc(CN(C)Cc3ccccc3)nc2n1	none
COc1cc(C(=O)O)c(C2Oc3ccccc3C3CC(c4ccccc4)=NN32)cc1OC (configuration not stated)	mHTT-CaM PPI inh 50
O=C1NN(c2ccc(Cl)c(Cl)c2)C(=O)/C1=C/c1ccc(-c2ccc3c(c2)C(=O)NC3=O)o1	none
Cc1ccc(NC(=O)N2CCOc3ccccc32)cc1F	none
CCN(CC)C(=O)C1CCCN(Cc2ccc([N+](=O)[O-])o2)C1 (configuration not stated)	none
O=C(Nc1cccc(Cl)c1)c1cnc2n(c1=O)CCS2	none
Cc1cc(C)cc(N2CC(C(=O)NCc3ccccc3F)CC2=O)c1 (configuration not stated)	none
N#CC1=CN(c2cc(F)cc(F)c2)c2cc(Cl)ccc2S1(=O)=O	none
O=C(NCc1ccc(N2CCCCC2)nc1)c1ccc(Br)cc1	none
CC(=O)N1CCc2sc(C(=O)NCc3cccc(Br)c3)cc2C1	mHTT-CaM PPI inh 56
CC(C)CC(=O)NC(c1ccc2c(c1)OCO2)c1ccc2cccnc2c1O (configuration not stated)	mHTT-CaM PPI inh 100
COc1ccc(/C=C2\CCC(C3CCCC3)C2=O)cc1 (configuration not stated)	none
Cc1ccccc1NC(=O)C1CCCN(c2nnc3ccc(Cl)cn23)C1 (configuration not stated)	none
Cn1nc(C(=O)NCc2ccc(Cl)cc2)c2c1CCN(C(=O)C1CCCC1)C2	mHTT-CaM PPI inh 92
Cc1ccc(NC(=O)N2CCCC(CCC(=O)NCc3ccc(F)cc3)C2)cc1 (configuration not stated)	none
CCS(=O)(=O)N1CCN(Cc2ccccc2[N+](=O)[O-])CC1	none
Cn1c(=O)c(NCCc2c[nH]c3ccccc23)nc2ccncc21	mHTT-CaM PPI inh 100
O=C1S/C(=C\c2ccccc2)C(=O)N1CNc1ccc(I)cc1	none
Cc1ccc(CNC(=O)N2CCCC2C(=O)NCc2csc(-c3ccccc3)n2)cc1 (configuration not stated)	none
O=C(O)c1cc(C23CC4CC(CC(C4)C2)C3)n(-c2ccccc2)n1	none
CCn1c(N2CCC(C(=O)NCc3ccc(OC)cc3)CC2)cc(=O)n(C)c1=O	mHTT-CaM PPI inh 57
O=S(=O)(Nc1ccccc1)c1ccc2[nH]c3c(c2c1)CCCCC3	mHTT-CaM PPI inh 100
Fc1ccc(Nc2nc(-c3ccccc3)cs2)cc1	none
O=C(Cn1nnc(-c2ccccc2)n1)Nc1cccc([N+](=O)[O-])c1	none
CCc1nc(-c2ccccc2O)n(-c2ccccc2)n1	none
COc1ccc(C(=O)COc2ccc3c(c2)OC(=CC2=Cc4ccccc4OC2)C3=O)cc1OC	mHTT-CaM PPI inh 58
COc1ccc(Cl)cc1NC(=O)CSC1=C(C#N)C(c2ccco2)C(C(N)=O)=C(C)N1 (configuration not stated)	mHTT-CaM PPI inh 54.0
COc1ccc(C2CC(c3ccccc3)Nc3nnnn32)cc1 (configuration not stated)	none
CCN(C)c1cc2c(c3c1ccn3C)C1CCC2C1 (configuration not stated)	mHTT-CaM PPI inh 53
COc1ccc(C(=O)Nc2cc(OC)cc3cccnc23)cc1	none
CCN1CCN(c2ncc3c(n2)CCN(Cc2cc(OC)ccc2OC)C3)CC1	none
CCC(=O)N(C)CC(=O)N1N=C(c2cccs2)CC1c1ccccc1 (configuration not stated)	none
Cc1cc(O)c(C(c2ccc(Cl)cc2)c2c(O)cc(C)oc2=O)c(=O)o1	none
CCOc1cc(C(=O)NCCSc2c(C)[nH]c3ccccc23)cc(OCC)c1OCC	none
O=C(Nc1ccc2c(c1)OCO2)c1ccc(Br)cc1	none
CC(NC(=O)Nc1ccc(Cl)c(Cl)c1)c1ccccc1 (configuration not stated)	mHTT-CaM PPI inh 73
O=C(Cc1ccccc1Cl)Nc1nnc(COc2ccccc2)o1	mHTT-CaM PPI inh 84
O=C(Nc1c2c(nn1-c1ccc([N+](=O)[O-])cc1)CSC2)c1ccc(Cl)c([N+](=O)[O-])c1	mHTT-CaM PPI inh 56.0
CCc1ccc(S(=O)(=O)Nc2ccc(O)cc2)cc1	none
Cc1nn(-c2ccccc2)c2sc(C(=O)Nc3ccc(F)cc3)cc12	none
CC(=O)Nc1c2c(nn1-c1cccc(C)c1C)CSC2	none
COC(=O)c1cnc2nc(C)ccc2c1Nc1ccc(Cl)cc1C	mHTT-CaM PPI inh 85
COc1ccc(-c2cnnn2-c2ccc(NC(=O)c3ccco3)cc2)cc1OC	none
O=C(Nc1nc(-c2cc3ccccc3oc2=O)cs1)c1ccc(Br)s1	Pf apPOL block 75
Cc1ccc(C2=NN(C(=O)CN3CCOCC3)C(c3ccccc3F)C2)c(C)c1 (configuration not stated)	none
Cc1ccc(C(=O)O)cc1-c1ccc(/C=C/[N+](=O)[O-])o1	none
CC(Oc1ccc(Cl)cc1Cl)C(=O)Nc1ncccn1 (configuration not stated)	none
Cc1ccc2cccc(OC(=O)N3CCCCCC3)c2n1	none
O=C(Nc1ccc(O)c(-c2nc3ccccc3s2)c1)c1ccc([N+](=O)[O-])cc1	none
COc1ccc(C2CC(O)(c3ccccc3)Oc3c(C)ccc(C)c32)cc1 (configuration not stated)	none
O=C1Nc2ccccc2Oc2cc([N+](=O)[O-])cc(Oc3ccc(Br)cc3)c21	none
Cc1ccc(NC(=O)CSc2nc3n(n2)C(=O)C(=O)N3)cc1	Pf apPOL block 94
O=C(Nc1ccccc1Br)C(=O)N1CCCC1	none
CCOc1ccc2nc(NC(=O)c3ccccc3)sc2c1	none
C=CCc1ccccc1OCC(O)CN1CCN(c2cccc(Cl)c2)CC1 (configuration not stated)	mHTT-CaM PPI inh 99
CCOCC(=O)N1CCCC(c2ccnc(Nc3ccccc3C)n2)C1 (configuration not stated)	none
Fc1ccc(C2CC(c3ccccc3)n3ncnc3N2)cc1 (configuration not stated)	none
COCCn1cc2c3c(cccc31)CN(C(=O)c1cccc(C(F)(F)F)c1)CC2	mHTT-CaM PPI inh 70
COc1ccc(N=Cc2cc3c(cc2O)OC(N)=C(C#N)C3c2cccc(F)c2)cc1 (configuration not stated)	mHTT-CaM PPI inh 81
O=C1S/C(=C\c2ccc(O)cc2)C(=O)N1c1ccc(O)cc1	mHTT-CaM PPI inh 55
O=C1C=C2c3ccccc3CC3(CCCC3)N2C1=O	mHTT-CaM PPI inh 84
Cc1ccc(CNc2ccc3[nH]ncc3c2)cc1	mHTT-CaM PPI inh 82
COc1ccccc1C1CC(c2cccc(C)c2)=NN1C(=O)CN1CCCCC1 (configuration not stated)	none
CCCNC(=O)c1ccc2c(c1)ncn2-c1ccc(CC)cc1	none
CC(=O)C1=C(C)Nc2sc(C(=O)c3cccc([N+](=O)[O-])c3)c(N)c2C1c1cccnc1 (configuration not stated)	mHTT-CaM PPI inh 57
CCOC(=O)C(=O)NCC(c1ccc2c(c1)OCO2)N1CCOCC1 (configuration not stated)	none
Cc1cc(C)c(S(=O)(=O)NCCn2c(C)cc3ccccc32)c(C)c1	mHTT-CaM PPI inh 62
Cc1ccc(N2CC(C(=O)Nc3ccc(Cl)cc3Cl)CC2=O)cc1 (configuration not stated)	none
